Test results reported in PubChem BioAssay.

Key:
[1] = tested on: Human papillomavirus type 1a protein E7 (residues 44-93); experiment: small molecules binding HPV E7 44-93 – biochemical, small-molecule microarray, residues 44-93, 635 nm fluorescence, primary screen (AID 1108); conditions: fluorescence 635 nm, higher = more signal;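 also: E7 fragment applied at 1 µg/mL in TBST for 1 h at 4 C; score combines spot fluorescence with its signal to noise ratio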
[2] = hepatitis C replication reporter changes, two-sided – Huh7 cells, luciferase reporter, HCV replication inhibitor project, primary screen (AID 1109); conditions: Huh7 HCV replicon luciferase reporter, 48 h; higher = more signal;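 also: huh7 hepatoma cells harbouring a luciferase neomycin HCV replicon reporter; luciferase luminescence as measure of HCV replicon replication; test concentration not given here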
[3] = target: Left-right determination factor 2 (Homo sapiens) (UniProt O00292); experiment: small molecules binding LEFTY2 protein – biochemical, small-molecule microarray, 635 nm fluorescence scan, primary screen (AID 1110); conditions: higher = more signal
[4] = target: Calmodulin-1 (Homo sapiens) (UniProt P0DP23); experiment: small molecules binding calmodulin-1 with EGTA – biochemical, small-molecule microarray, Cy5-labelled CALM1, profiling panel (AID 1111); conditions: Cy5-CALM1 binding fluorescence, higher = more signal;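 also: labelled calmodulin applied in Tris saline Tween buffer holding calcium plus EGTA and DTT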
[5] = target: Calmodulin-1 (Homo sapiens) (UniProt P0DP23); experiment: small molecules binding Ca-loaded calmodulin-1 – biochemical, small-molecule microarray, Cy5-labelled CALM1, plus calcium, artefact control for SMM control-protein annotation, profiling panel (AID 1112); conditions: Cy5-CALM1 binding fluorescence, higher = more signal;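 also: score merges spot fluorescence with signal to noise from triplicate slides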
[6] = probe aWnt5a binding to arrayed compounds – biochemical, biotinylated probe, 635/667 nm fluorescence, primary screen (AID 1113); conditions: small-molecule microarray, higher = more signal;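 also: score merges 667 nm fluorescence intensity with signal-to-noise per printed feature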
[7] = probe aShh binding to arrayed compounds – biochemical, biotinylated probe, 635/667 nm fluorescence, primary screen (AID 1114); conditions: small-molecule microarray, higher = more signal;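 also: probe is biotin-labelled aShh protein from a stem cell growth factor screen; measures binding of labelled protein to compounds printed on the slide; score merges feature fluorescence at 667 nm with signal-to-noise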
[8] = probe aNog binding to arrayed compounds – biochemical, biotinylated probe, 635/667 nm fluorescence, primary screen (AID 1115); conditions: small-molecule microarray, higher = more signal;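 also: probe is biotinylated aNog protein used at 0.15 µg/mL for 1 h at 4 C; z-score combines 667 nm fluorescence of each spot with its signal to noise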
[9] = target: Torsin-1A-interacting protein 1 (Homo sapiens) (UniProt Q5JTV8); experiment: compound microarray binding of lysate hLAP1 – cell lysate, small-molecule microarray, COS7 lysate, 635/667 nm fluorescence, primary screen (AID 1116); conditions: 635 nm fluorescence, higher = more signal
[10] = target: Alpha-bungarotoxin (Bungarus multicinctus) (UniProt P60615); experiment: compounds binding labelled alpha-BTX control protein – biochemical, small-molecule microarray, Alexa647 label, 635/667 nm fluorescence, artefact control for SMM control protein annotation, profiling panel (AID 1117); conditions: alpha-BTX-A647 binding fluorescence, higher = more signal
Sequence of Alpha-bungarotoxin (Bungarus multicinctus) (P60615 whole entry, looked up): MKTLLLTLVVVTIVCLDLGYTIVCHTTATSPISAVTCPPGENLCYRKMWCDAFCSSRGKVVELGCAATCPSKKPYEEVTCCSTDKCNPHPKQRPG

Sequence of Torsin-1A-interacting protein 1 (Homo sapiens) (Q5JTV8 whole entry, looked up): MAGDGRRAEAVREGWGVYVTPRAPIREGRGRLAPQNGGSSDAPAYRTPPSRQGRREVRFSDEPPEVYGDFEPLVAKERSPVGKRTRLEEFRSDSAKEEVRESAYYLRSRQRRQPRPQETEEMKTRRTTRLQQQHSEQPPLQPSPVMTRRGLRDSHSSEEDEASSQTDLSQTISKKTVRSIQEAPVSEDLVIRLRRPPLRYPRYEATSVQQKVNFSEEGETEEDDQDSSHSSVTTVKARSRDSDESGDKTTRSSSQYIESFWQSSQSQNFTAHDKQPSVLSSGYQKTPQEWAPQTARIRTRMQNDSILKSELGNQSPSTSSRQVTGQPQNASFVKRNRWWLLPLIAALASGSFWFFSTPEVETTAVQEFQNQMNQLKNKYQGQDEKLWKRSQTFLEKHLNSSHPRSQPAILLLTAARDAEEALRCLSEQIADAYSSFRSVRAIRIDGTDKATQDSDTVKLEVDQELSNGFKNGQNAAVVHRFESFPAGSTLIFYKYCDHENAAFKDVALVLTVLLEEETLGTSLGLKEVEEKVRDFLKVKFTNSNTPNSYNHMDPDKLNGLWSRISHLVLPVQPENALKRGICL
Sequence of Left-right determination factor 2 (Homo sapiens) (O00292 whole entry, looked up): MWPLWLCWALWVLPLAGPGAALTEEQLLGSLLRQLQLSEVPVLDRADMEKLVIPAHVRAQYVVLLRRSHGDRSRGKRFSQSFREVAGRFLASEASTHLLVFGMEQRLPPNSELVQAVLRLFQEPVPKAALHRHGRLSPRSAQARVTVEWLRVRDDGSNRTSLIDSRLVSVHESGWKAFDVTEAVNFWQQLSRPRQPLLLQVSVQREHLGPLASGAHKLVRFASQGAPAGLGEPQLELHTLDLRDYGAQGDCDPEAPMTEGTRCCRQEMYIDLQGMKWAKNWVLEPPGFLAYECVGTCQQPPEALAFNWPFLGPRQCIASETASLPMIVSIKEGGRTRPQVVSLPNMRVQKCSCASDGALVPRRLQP

Row | Compound | composite z-score [1] | z-score [2] | composite z-score [3] | composite z-score [4] | composite z-score [5] | composite z-score [6] | composite z-score [7] | composite z-score [8] | composite z-score [9] | composite z-score [10]
1 | CN1C(=O)C2C=CC(C(O)c3ccc(I)cc3)N(N(c3ccccc3)c3ccccc3)C2C1=O (stereo not given) | -0.802 | -1.55 | -0.953 | 0.95 | -0.0638 | -0.0735 | 0.0469 | 0.878 | -0.119 | 0.98
2 | CC[C@@H]1C=C(C(=O)O)[C@H](c2cccc(Cl)c2)N1S(=O)(=O)c1ccc(C)cc1 | 1.2 | -0.54 | -0.8 | 0.875 | 0.0755 | -0.0758 | 0.14 | 0.527 | 1.09 | 0.105
3 | COC(=O)[C@@]1(Cc2ccc(F)cc2)[C@H]2c3cc(C(=O)N4CCCC4)n(Cc4ccc(C(F)(F)F)nc4)c3C[C@H]2CN1C(=O)c1ccccc1 | 1.18 | -2.15 | 0.0089 | 2.16 | 0.557 | 0.106 | -0.382 | -1.06 | 0.873 | 0.615
4 | COC(=O)[C@@]1(Cc2ccccc2)[C@H]2c3cc(C(=O)N(C)C)n(Cc4ccc(Cl)c(C(F)(F)F)c4)c3C[C@H]2CN1C(=O)c1ccccc1 | 1.37 | -2.61 | 0.533 | 1.49 | 1.06 | 0.315 | 1.24 | 1.91 | 0.636 | 0.995
5 | C=C(C(=O)CC[C@H](OC(=O)c1ccccc1-c1ccccc1C(=O)O)c1ccc(OCCO)cc1)C(C)C | 1.38 | -1.26 | 0.0164 | 0.275 | -0.37 | 0.204 | 0.0639 | 1.14 | 0.735 | 0.971
6 | C=CC[C@]1(C(=O)NCCN2CCOCC2)N=C(c2ccc(OCCCO)cc2)O[C@H]1c1ccccc1 | 1.35 | -0.633 | 0.66 | 0.0631 | -0.442 | 0.212 | 0.398 | -0.103 | 1.24 | 0.429
7 | O=C(NC1CC1)[C@@H]1c2ccccc2C(=O)N(C2CCCCC2)[C@H]1c1ccc(CO)cc1 | 0.178 | -2.14 | 0.0863 | 0.576 | 0.109 | -0.176 | -0.321 | -0.16 | 0.482 | 1.5
8 | COC(=O)[C@@]1(Cc2ccc(OC)cc2)[C@H]2c3cc(C(=O)N(C)C)n(Cc4c(CO)[nH]cc(C)c4=O)c3C[C@H]2CN1C(=O)c1ccccc1 | 0.784 | -1.37 | -0.0944 | 1.1 | 0.351 | 0.302 | 0.04 | -0.211 | 0.376 | 0.302
9 | COC(=O)C(CC#Cc1ccc2c(c1)[C@]1(C(=O)N2)[C@H](C(=O)NC[C@H](O)c2ccccc2)[C@H]2C(=O)O[C@H](c3ccccc3)[C@H](c3ccccc3)N2[C@@H]1c1ccc(O)cc1)C(=O)OC | -0.603 | -1.7 | -0.357 | -0.113 | -0.327 | -0.217 | -0.138 | -0.121 | -0.223 | -0.111
10 | C=CCNC(=O)[C@H]1[C@@H]2C(=O)O[C@@H](c3ccccc3)[C@@H](c3ccccc3)N2[C@@H](c2ccc(OCCO)cc2)[C@]12C(=O)Nc1ccc(C#Cc3ccc(OC)cc3)cc12 | 1.02 | -2.18 | 0.699 | 0.573 | 0.787 | 0.104 | 0.465 | -0.403 | 1.1 | 1.71
11 | Cc1ccc(N2C(=O)c3ccccc3[C@@H](C(=O)NCCN3CCOCC3)[C@@H]2c2ccc(CO)cc2)nc1 | 0.113 | 0.193 | -1.29 | -0.287 | 0.609 | -0.1 | -0.214 | -0.434 | -1.3 | -0.843
12 | COC(=O)C[C@H]1O[C@]2(C(=O)N(C)c3ccccc32)[C@@H](C)[C@@H]1[Si](C)(C)c1ccccc1 | 0.623 | -2.1 | 0.469 | -0.0495 | -0.401 | -0.124 | 0.318 | -0.0446 | 0.0282 | 0.586
13 | CCOC(=O)C=C1C[C@@H](c2cccc([N+](=O)[O-])c2)O[C@@H](c2cccc([N+](=O)[O-])c2)O1 | 0.478 | -1.96 | 0.584 | 1.68 | 0.966 | 0.0289 | 0.317 | 1.64 | 0.785 | 1.05
14 | COc1cccc(C)c1NC(=O)O[C@H]1[C@H](OC(=O)Nc2ccccc2-c2ccccc2)[C@@H](OC(=O)Nc2ccccc2-c2ccccc2)[C@@H](OC)O[C@@H]1CO | 1.52 | -3.72 | 0.49 | 1.75 | -0.136 | -0.0325 | -0.0211 | 1.08 | 0.809 | 0.949
15 | C#CCN(C(=O)OC(C)(C)C)[C@H](CO)c1ccccc1 | 0.486 | 0.712 | 0.353 | -0.528 | -0.964 | -0.18 | -0.138 | -0.141 | 0.391 | 0.0876
16 | O=C1C2C=CC(C(O)C3CC=CCC3)N(Nc3ccc([N+](=O)[O-])cc3)C2C(=O)N1c1ccccc1 (stereo not given) | 0.34 | 0.276 | 0.485 | 1.76 | -0.0685 | 0.22 | 0.262 | 1.39 | 1.75 | 1.87
17 | C=C(CCCC)C(=O)CC[C@@H](OC(C)=O)c1ccc(OCCO)cc1 | 0.159 | -1.98 | 0.125 | -0.537 | -1.29 | -0.1 | -0.0035 | -0.113 | 3.18 | -0.127

Row | Compound | composite z-score [1] | z-score [2] | composite z-score [3] | composite z-score [4] | composite z-score [5] | composite z-score [6] | composite z-score [7] | composite z-score [8] | composite z-score [9] | composite z-score [10]
18 | CC[C@H]1C2=C3C(CC[C@H]4C(OCc5ccc(F)cc5C(F)(F)F)OC[C@](C)([C@@H]34)N(C(=O)OC(C)(C)C)C2)C(COC(C)=O)C1COC(C)=O (stereo not given in full) | 1.35 | -0.567 | -0.747 | 1.97 | 1.15 | 0.24 | 1.15 | -0.313 | 0.0366 | 0.729
19 | COc1ccc(CCNC(=O)[C@@H]2c3ccccc3C(=O)N(C(C)C)[C@H]2c2ccc(CO)cc2)cc1 | -0.943 | -1.41 | -1.81 | -0.446 | 0.465 | -0.172 | -0.209 | -0.0621 | 0.434 | 2.66
20 | CC(C)C[C@@H]1NC(=O)[C@H]2C[C@@H](C(=O)O)[C@@H](c3cccc(OCCO)c3)N2C1=O | -0.239 | 2.62 | 0.779 | -0.418 | -0.2 | -0.0704 | -0.0289 | -0.0503 | 0.884 | 0.209
21 | COCCCNC(=O)[C@@]1(Cc2ccccc2I)c2ccccc2C(=O)N(Cc2ccccc2C(F)(F)F)[C@H]1c1ccc(CO)cc1 | 1.1 | -0.594 | -2.26 | -0.285 | -0.664 | -0.136 | -0.0848 | 0.2 | -0.0065 | -0.458
22 | CN(C)CCCCCCNC(=O)[C@@H]1C[C@@H]2C(=O)N[C@@H](CCCC[N+](C)(C)C)C(=O)N2[C@@H]1c1cccc(OCCO)c1 | -0.0272 | 3.7 | -1.28 | -0.207 | -0.327 | -0.0981 | -0.295 | -0.444 | 2.09 | 0.217
23 | COC(=O)[C@]1(Cc2ccccc2CN=[N+]=[N-])N=C(c2ccc(OCCCO)cc2)O[C@@H]1c1ccccc1N=[N+]=[N-] | -0.131 | -2.65 | -0.0976 | -0.0209 | -0.307 | -0.0346 | -0.018 | 1.03 | 0.963 | 0.37
24 | CC(C)(C)OC(=O)CC[C@]1(C(N)=O)N=C(c2ccc(OCCCO)cc2)O[C@H]1c1ccccc1N=[N+]=[N-] | 0.97 | 0.697 | -0.143 | 1.53 | 1.1 | 0.0371 | 0.232 | 0.886 | 0.791 | 1.43
25 | OCCCc1cc[n+](Cc2cc3c(cc2Br)OCO3)cc1 | -0.945 | 1.05 | -1.12 | -1.81 | 0.172 | -0.147 | -0.207 | -0.172 | -0.81 | -2.04
26 | CC(C)C[C@H]1NC(=O)CNC(=O)[C@@]23C(=O)N[C@@H](Cc4ccccc4)C2[C@H](C)[C@@]2(C)O[C@H]2C3/C=C/C/C=C\CNC1=O (stereo not given in full) | 0.0774 | 0.238 | 0.715 | -0.322 | -0.833 | -0.169 | -0.221 | -0.0315 | -0.0248 | -0.188
27 | C=CCC(OC(C)=O)[C@@H]1[C@@H](N(Cc2ccc(-c3ccccc3)cc2)C(=O)Cc2ccc(OC)cc2)c2cc(OCCCO)ccc2N1C(=O)c1ccc2ccccc2c1 (stereo not given in full) | 0.242 | -0.856 | 0.215 | 0.106 | 0.335 | -0.122 | -0.153 | -0.57 | 0.748 | 0.284
28 | C=CC[C@H](O)c1ccc(O)c2ccccc12 | 0.7 | -2.04 | 0.685 | -0.536 | -1.32 | -0.0521 | 0.151 | -0.158 | 0.655 | 1.23
29 | CC(=O)NCCCC[C@@H]1NC(=O)[C@H]2C[C@@H](C(=O)O)[C@@H](c3cccc(OCCO)c3)N2C1=O | 1.11 | -1.14 | 0.978 | 0.0626 | -0.767 | 0.27 | 0.588 | 1.51 | 1.53 | 1.49
30 | COCCOC(=O)N1C(=O)[C@@]2(c3cc(C#CC4=CCCCC4)ccc31)[C@H](C(=O)N1CCCCCCC1)[C@H]1C(=O)O[C@H](c3ccccc3)[C@H](c3ccccc3)N1[C@@H]2c1ccccc1OCCO | 1.37 | -0.794 | 0.327 | 1.78 | 0.759 | 0.16 | 0.926 | 1.2 | 1.94 | 1
31 | COC(=O)[C@@]1(Cc2ccc(F)cc2)[C@H]2c3cc(C(=O)N(C)C)n(Cc4ccsc4Br)c3C[C@H]2CN1C(=O)c1ccccc1 | -0.468 | -0.787 | 0.648 | 2.16 | 0.981 | 1.37 | 2.15 | -0.0209 | 1.53 | 0.427
32 | Cc1ccc(S[C@]2(C(=O)NCc3ccccc3)CC(=O)N(Cc3ccccc3C(F)(F)F)[C@@H]2c2ccc(CO)cc2I)cc1 | -0.565 | -1.64 | -0.916 | -0.348 | 0.549 | -0.124 | -0.334 | 0.389 | 0.662 | -0.593
33 | O=C1C2C=CC(C(O)c3ccccn3)N(Nc3ccc([N+](=O)[O-])cc3)C2C(=O)N1c1ccccc1 (stereo not given) | 0.0529 | -0.35 | 0.335 | 2.02 | 0.897 | -0.0799 | 0.184 | 0.479 | 0.958 | 1.11
34 | C=C(CCCC)/C(=C/C[C@@H](OC(C)=O)c1cccc(OCCO)c1)c1cc(C(=O)OC)ccc1OC | 0.364 | -2.02 | -0.227 | -0.405 | -0.788 | -0.119 | 0.111 | -0.18 | 0.714 | 0.621
